Measured values: PubChem BioAssay AID1159580 (chemical genetic matrix, 2015)
Where “and” joins values, the source holds several entries; their conditions need not be identical. Identical values can stand only once. About 2,000 (36%) of roughly 5,500 compounds were called active. Not shown: some 18% with an inconclusive outcome. No stated cut-off is given here; in the data, active means normalized growth mostly below about 0.91 (no sharp cut-off); inconclusive means no clear call, values can overlap the other calls; inactive means mostly above about 0.92. Some of the results follow.

Experiment: chemical genetic growth profiling, strain panel (AID 1159580);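 further: tested at 20 µM; growth read once vehicle control cultures reached saturation at 30 °C; 1 = growth at the plate median or of vehicle wells; lower values mean less growth of the strain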
Conditions: S. cerevisiae deletion strains, growth OD

Measured: normalized growth

CNCCCC12CCC(c3ccccc31)c1ccccc12
active: locus YAL026C, strain drs2, active compounds read low 0.768
inactive: locus YAL013W, strain DEP1, active compounds read low 0.974 and 1.01 | locus YAL021C, strain ccr4, active compounds read low 0.931 | locus YAL030W, strain snc1, active compounds read low 0.999 | locus YAL040C, strain CLN3, active compounds read low 1 | locus YBL061C, strain skt5, active compounds read low 0.979 | locus YBR009C, strain hhf1, active compounds read low 0.992 | locus YBR021W, strain FUR4, active compounds read low 0.948 | locus YBR023C, strain chs3, active compounds read low 0.957 | locus YBR171W, strain sec66, active compounds read low 0.99 | locus YBR229C, strain ROT2, active compounds read low 0.974 | locus YBR231C, strain swc5, active compounds read low 0.956 | locus YBR279W, strain paf1, active compounds read low 0.971 | locus YCL011C, strain gbp2, active compounds read low 0.963 | locus YCL016C, strain dcc1, active compounds read low 0.976 | locus YCL029C, strain bik1, active compounds read low 0.994 | locus YCL061C, strain MRC1 (second series), active compounds read low 0.999 | locus YCL069W, strain vba3, active compounds read low 1.01 | locus YCR088W, strain abp1, active compounds read low 0.998 | locus YDL005C, strain med2, active compounds read low 0.972 | locus YDL035C, strain GPR1, active compounds read low 0.998 | locus YDL040C, strain nat1, active compounds read low 0.989 | locus YDL074C, strain BRE1, active compounds read low 0.97 | locus YDL101C, strain DUN1, active compounds read low 0.981 | locus YDL134C, strain PPH21, active compounds read low 0.984 | locus YDL185W, strain tfp1, active compounds read low 0.978 | locus YDL192W, strain arf1, active compounds read low 0.991 | locus YDR001C, strain nth1, active compounds read low 0.975 | locus YDR069C, strain doa4, active compounds read low 0.918 | locus YDR101C, strain arx1, active compounds read low 1.01 | locus YDR137W, strain rgp1, active compounds read low 1.02 | locus YDR159W, strain sac3, active compounds read low 0.95 | locus YDR162C, strain NBP2, active compounds read low 0.996 | locus YDR195W, strain ref2 1.03 | locus YDR297W, strain sur2, active compounds read low 0.975 | locus YDR318W, strain mcm21, active compounds read low 0.973 | locus YDR334W, strain swr1, active compounds read low 0.995 | locus YDR335W, strain msn5, active compounds read low 0.982 | locus YDR363W, strain ESC2, active compounds read low 1.01 | locus YDR388W, active compounds read low 0.983 | locus YDR392W, strain spt3, active compounds read low 0.999 | locus YDR502C, strain sam2, active compounds read low 0.976 | locus YEL003W, strain gim4, active compounds read low 0.978 | locus YEL037C, strain rad23, active compounds read low 0.997 | locus YEL061C, strain CIN8 (second series), active compounds read low 0.975 | locus YEL061C, strain CIN8, active compounds read low 1.01 | locus YER002W, strain NOP16, active compounds read low 1 | locus YER015W, strain faa2, active compounds read low 0.978 | locus YER016W, strain bim1, active compounds read low 0.996 | locus YER110C, active compounds read low 0.989 | locus YER111C, strain swi4, active compounds read low 0.995 | locus YER155C, strain BEM2 (second series), active compounds read low 0.977 | locus YER155C, strain BEM2, active compounds read low 1.01 | locus YER167W, strain BCK2, active compounds read low 0.989 | locus YFR010W, strain ubp6, active compounds read low 0.982 | locus YGL078C, strain dbp3, active compounds read low 0.99 | locus YGL086W, strain mad1, active compounds read low 0.969 | locus YGL167C, strain pmr1, active compounds read low 1 | locus YGL173C, strain kem1, active compounds read low 0.993 | locus YGL227W, strain vid30, active compounds read low 1 | locus YGL240W, strain doc1, active compounds read low 0.989 | locus YGL248W, strain PDE1, active compounds read low 0.964 | locus YGL253W, strain hxk2, active compounds read low 0.988 | locus YGR135W, strain pre9, active compounds read low 0.94 | locus YGR229C, strain SMI1, active compounds read low 0.941 and 0.953 | locus YGR252W, strain gcn5, active compounds read low 0.841 | locus YHR013C, strain ard1, active compounds read low 0.976 | locus YHR027C, strain rpn1, active compounds read low 0.96 | locus YHR030C, strain SLT2, active compounds read low 0.997 and 1.01 | locus YHR079C, strain IRE1 (second series), active compounds read low 0.997 | locus YHR079C, strain IRE1, active compounds read low 1.01 | locus YHR094C, strain hxt1, active compounds read low 0.997 | locus YHR129C, strain ARP1, active compounds read low 0.995 | locus YHR142W, strain chs7, active compounds read low 0.91 | locus YHR200W, strain rpn10, active compounds read low 0.991 | locus YIL066C, strain RNR3, active compounds read low 0.992 | locus YIL073C, strain SPO22, active compounds read low 0.918 | locus YIL125W, strain kgd1, active compounds read low 0.981 | locus YIR030C, strain dcg1, active compounds read low 0.99 | locus YJL092W, strain hpr5, active compounds read low 0.971 | locus YJL095W, strain BCK1 (second series), active compounds read low 0.973 | locus YJL095W, strain BCK1, active compounds read low 0.941 and 0.998 | locus YJL115W, strain asf1, active compounds read low 0.97 | locus YJL129C, strain trk1, active compounds read low 1.01 | locus YJL134W, strain LCB3, active compounds read low 0.982 | locus YJL154C, strain vps35, active compounds read low 0.975 | locus YJL164C, strain tpk1, active compounds read low 0.989 | locus YJL166W, strain qcr8, active compounds read low 0.958 | locus YJL168C, strain set2, active compounds read low 0.998 | locus YJL187C, strain SWE1 (second series), active compounds read low 0.979 | locus YJL187C, strain SWE1, active compounds read low 0.973 | locus YJR043C, strain POL32, active compounds read low 1.01 | locus YJR066W, strain TOR1, active compounds read low 0.949
